The panel holds about 83,000 compounds, 20% with a hit somewhere; the sample as a whole holds those more often.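 Activity criterion: percent growth below 10, measured after cells in 96-well plates were exposed to a single compound concentration for 48 hours.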 Active and inactive are the calls of the source.
Columns and labels:
Assay in all cases: NCI-60 one-dose screen, 48 h (100 = growth as untreated, 0 = no growth, -100 = all killed)
Conditions in all cases: 10 µM unless noted
[1] = test system: DU-145 prostate
[2] = test system: K-562 leukemia
[3] = test system: MALME-3M melanoma
[4] = test system: MDA-MB-231 breast
[5] = test system: RXF 393 renal
[6] = test system: SF-268 CNS
[7] = test system: SF-295 CNS
[8] = test system: SF-539 CNS
[9] = test system: UACC-257 melanoma
[10] = test system: M14 melanoma

Measured: growth

N#Cc1c(-c2ccc(Cl)cc2)csc1NC(=O)Nc1cccc(C(F)(F)F)c1
inactive: [1] 16.9% | [3] 14.8% | [5] 59.5% | [6] 27.9% | [8] 37.9% | [9] 27.8% | [10] 20.4%
active: [2] 9.25% | [4] -0.969% | [7] 3.47%

C=CCN1C(=O)c2cccc3c(-c4ccc5c(c4)ncn5C4CCCCC4)ccc(c23)C1=O
inactive: [1] 72.5% | [2] 26.2% | [3] 56% | [4] 57.1% | [5] 110% | [6] 72.4% | [7] 44.5% | [8] 71.4% | [9] 44.6% | [10] 50%

C=CC(=O)Nc1cc2c(Nc3ccc(F)c(Cl)c3)ncnc2cc1C#CC(C)(C)N1CCN(C)CC1
active: [1] -98.9% | [2] -30.7% | [3] -85.3% | [4] -90.1% | [5] -98.6% | [6] -94.3% | [7] -97.4% | [8] -100% | [9] -86.2% | [10] -90%

NC[C@@](O)(c1ccc(Cl)cc1)c1ccc(-c2cn[nH]c2)cc1
active: [3] -24.7% | [5] -6.86% | [8] 3.43% | [9] -23.9% | [10] 7.61%
inactive: [1] 30.3% | [2] 17.2% | [4] 31.7% | [6] 35.5% | [7] 28.6%

O=C(NOCCO)c1ccc2cncn2c1Nc1ccc(I)cc1F
inactive: [1] 64.6% | [2] 38.2% | [4] 31.6% | [6] 74.5% | [7] 91.9% | [8] 66.2%
active: [3] 1.32% | [5] -6.5% | [9] -20.7% | [10] 5.3%

C#Cc1cccc(Nc2ncnc3cc4c(cc23)OCCOCCOCCO4)c1
inactive: [1] 47.8% | [2] 36.2% | [3] 84.8% | [4] 67.4% | [5] 40.7% | [6] 51.6% | [7] 39.6% | [8] 80.5% | [9] 38.9% | [10] 49.2%

Cc1cc(C(=O)Nc2cc(Oc3ccc4nc(NC(=O)C5CC5)cn4n3)ccc2C)n(C)n1
active: [2] 7.79% | [3] -5.45% | [5] -15.1% | [8] 3.9% | [9] -29% | [10] -8.27%
inactive: [1] 54.3% | [4] 21.9% | [6] 40.9% | [7] 52.5%

C1=C\COCc2cc(ccc2OCCN2CCCC2)Nc2nccc(n2)-c2cccc(c2)COC/1
active: [2] 1.93% | [3] -79.3% | [4] -1.88% | [5] -74.8% | [6] -0.949% | [7] -33.8% | [8] -83.7% | [9] -75.1% | [10] -59.4%
inactive: [1] 13.7%

COc1cc(N2CCC(N(C)C)CC2)ccc1Nc1ncc(Cl)c(Nc2ccccc2P(C)(C)=O)n1
inactive: [2] 12.5% | [3] 32% | [7] 27.7% | [9] 17.2% | [10] 10.3%
active: [1] 0.609% | [4] 5.47% | [5] -60.1% | [6] -26.8% | [8] -49.3%

Nc1nc(N)c2nc(-c3cccc(O)c3)c(-c3cccc(O)c3)nc2n1
inactive: [1] 80.8% | [2] 28.5% | [3] 91.3% | [4] 96.5% | [5] 70.8% | [6] 58.2% | [7] 89.8% | [8] 81.7% | [9] 65.4% | [10] 87.5%

Cc1ccc(C(=O)Nc2ccc(CN3CCN(C)CC3)c(C(F)(F)F)c2)cc1C#Cc1cnc2cccnn12
active: [1] -99.7% | [2] -64.9% | [3] -85.5% | [4] -85% | [5] -95.1% | [6] -96.4% | [7] -95.7% | [8] -97.2% | [9] -88.3% | [10] -88.8%

CCCCn1c(C)nc2ccc(Nc3nc(N4CCN(C)CC4)nc4nc[nH]c34)cc21
inactive: [1] 91.8% | [2] 83.2% | [3] 102% | [4] 86.2% | [5] 95% | [6] 73.2% | [7] 105% | [8] 87.6% | [9] 101% | [10] 107%

CC(=O)C1=C(C)NC(SCc2nnc(-c3ccc(C)cc3)o2)=NC1c1ccc(F)cc1 (stereo not given)
inactive: [1] 107% | [2] 100% | [3] 98% | [4] 93.6% | [5] 103% | [6] 111% | [7] 108% | [8] 93.4% | [9] 111% | [10] 96%

CCS(=O)(=O)N1CCN(c2ccc(Nc3ncc(C(N)=O)c(NC4CC4)n3)cc2)CC1
inactive: [1] 88.5% | [2] 56.4% | [3] 76.7% | [4] 69.6% | [5] 25.8% | [6] 75.5% | [7] 61.9% | [8] 53.5% | [9] 101% | [10] 59.5%

COc1cc(N2CCC(N3CCN(C)CC3)CC2)ccc1Nc1ncnc(Nc2ccccc2S(=O)(=O)C(C)C)n1
inactive: [1] 100% | [2] 94% | [3] 106% | [4] 95.9% | [5] 133% | [6] 100% | [7] 104% | [8] 100% | [9] 108% | [10] 93.3%

N#CCNC(=O)c1ccc(-c2ccnc(Nc3ccc(N4CCOCC4)cc3)n2)cc1
inactive: [1] 18.6% | [2] 26.9% | [3] 33.2% | [4] 19.8% | [6] 22.1% | [7] 49.5% | [9] 31.1% | [10] 44%
active: [5] -62.8% | [8] -9.39%

COc1cc2cc(NCc3ccc(Cl)cc3)nc(C)c2cc1OC
active: [2] 9.09% | [8] -14.9%
inactive: [1] 49% | [3] 88.3% | [4] 42.1% | [5] 48.5% | [6] 43.7% | [7] 34.4% | [9] 64.2% | [10] 19.3%

Cn1cnc(-c2cc3nccc(Oc4ccc(NC(=S)NC(=O)Cc5ccccc5)cc4F)c3s2)c1
active: [2] 6.69%
inactive: [1] 104% | [3] 86.3% | [4] 81.2% | [5] 87.1% | [6] 84.3% | [7] 52.5% | [8] 58.7% | [9] 60.5% | [10] 96.5%

CC(C)NC[C@@H](C(=O)N1CCN(c2ncnc3c2[C@H](C)C[C@H]3O)CC1)c1ccc(Cl)cc1
active: [5] -24.8% | [8] 2.83%
inactive: [1] 67.8% | [2] 64.7% | [3] 60.1% | [4] 87.6% | [6] 57.7% | [7] 19.9% | [9] 42.8% | [10] 69.9%

Cc1c(CN2CCN(C(=O)[C@H](C)O)CC2)sc2c(N3CCOCC3)nc(-c3cnc(N)nc3)nc12
inactive: [2] 17.6% | [6] 12.1%
active: [1] 8.38% | [3] -52.3% | [4] 7.09% | [5] -40.1% | [7] -45% | [8] -47.5% | [9] -34.3% | [10] -21.4%

CC(C)(C)c1ccc(Cn2cc(CSc3nc4ccccc4s3)nn2)cc1
inactive: [1] 115% | [2] 95.6% | [3] 94% | [4] 86.2% | [5] 103% | [6] 95.3% | [7] 91% | [8] 101% | [9] 97.3% | [10] 97%

CCCS(=O)(=O)Nc1ccc(F)c(C(=O)c2c[nH]c3ncc(-c4ccc(Cl)cc4)cc23)c1F
inactive: [1] 49.3% | [2] 21.9% | [3] 11.2% | [4] 34.4% | [6] 41.4% | [8] 23.7%
active: [5] -11.6% | [7] 7.92% | [9] -6.6% | [10] 3.85%
